This is one part of the list. Unmarked numbers belong to inactive results. No stated cut-off is given here; in the data, active means inhibition above about 25%; inactive means the rest.

This test deals with Botulinum neurotoxin type F light chain protease (Clostridium botulinum). The test is described as follows: BoNT/F light chain protease inhibitors, confirmation, biochemical, flow cytometry, cherry pick 2 (AID 602336). The following applies: multiplex microsphere protease cleavage assay, at 10 µM, active compounds read high.
Turning to `Cc1ccc(CNC(=O)c2cccc3c2C(=O)c2ccc(N4CCC(C)CC4)cc2S3(=O)=O)cc1`, the inhibition was 6.1%.

With `O=C(OCC(=O)c1c[nH]c2ccccc12)c1cccc(O)c1`, the inhibition is -3.8%.

On to `CCOc1ncccc1C(=O)OCC(=O)c1c[nH]c2ccccc12`, for which the inhibition was 3%.

On to `O=C(CN1CCN(c2ccccc2O)CC1)NC(=O)NCc1ccccc1`, for which the inhibition was -4.3%.

Consider `COc1ccc(-c2cc3c(c4c2ccn4C)C2CCC3C2)cn1` (stereo not drawn), for which the inhibition is 4.4%.

In the case of `CC(=O)OCCN(CCCn1c(-c2ccncc2)nc2ccccc21)c1nc(-c2ccc(C)cc2)cs1`, the inhibition was 4%.

For the compound `Cc1cc2ccccc2n1CCNC(=O)COc1ccc2ccccc2c1`, the inhibition was -12.9%.

`Cc1cc2cc(CNC(=O)c3ccc(S(=O)(=O)N4CCOCC4)cc3)ccc2[nH]1`: the inhibition is -10.8%.

Values taken from PubChem BioAssay AID602336 (NMMLSC, 2012).
